For 3 compounds, Inhibition results are on record in ChEMBL document CHEMBL1157539, “Thousands of chemical starting points for antimalarial lead identification” (Nature, 2010).

In general, Inhibition refers to how much of the control response was suppressed. Read a low Inhibition as a weak effect.

The experiment has as its system HepG2. As to the kind of experiment: GSK_TCMDC: Percent inhibition of human HepG2 cell line. Test compounds present at 10uM. In kind it is functional.
With `N#Cc1ccc(N(CCOc2ccc(Cl)c(F)c2)Cc2ccccc2C(F)(F)F)cc1C(F)(F)F`, the Inhibition stood at 17%. With `C=C(C)Cn1cc(C2CCN(CCCCNC(=O)c3sc(-c4ccc(Cl)cc4Cl)nc3CO)CC2)c2ccccc21`, the Inhibition was 22%. The compound `COc1nc2c(N3CCN(CCNCc4ccc5c(n4)NC(=O)CO5)CC3)ccnc2cc1F.Cl` displayed an Inhibition of 18%.
